Reference: PubChem BioAssay AID1159580 (chemical genetic matrix, 2015)
The whole screen tested about 5,500 compounds, of which about 2,000 (36%) were called active. Another 18% or so got no clear call; they are omitted. Rule as the data show it: active = normalized growth mostly below about 0.91 (no sharp cut-off); inconclusive = no clear call, values can overlap the other calls; inactive = mostly above about 0.92. The list shows a part of the results.

Assay: chemical genetic growth profiling, strain panel (AID 1159580);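 also: tested at 20 µM; growth read once vehicle control cultures reached saturation at 30 °C; 1 = growth at the plate median or of vehicle wells; lower values mean less growth of the strain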
Settings: growth OD

Measured: normalized growth

COc1ccc(-c2cc(=O)c3c(OC)cc(OC)cc3o2)cc1
inactive: S. cerevisiae deletion strains, locus YAL013W, strain DEP1, stronger effect = lower value 0.981 | S. cerevisiae deletion strains, locus YBR021W, strain FUR4, stronger effect = lower value 0.903 | S. cerevisiae deletion strains, locus YBR229C, strain ROT2, stronger effect = lower value 1 | S. cerevisiae deletion strains, locus YCL029C, strain bik1, stronger effect = lower value 1.01 | S. cerevisiae deletion strains, locus YDL035C, strain GPR1, stronger effect = lower value 0.981 | S. cerevisiae deletion strains, locus YDL074C, strain BRE1, stronger effect = lower value 0.905 | S. cerevisiae deletion strains, locus YDL101C, strain DUN1, stronger effect = lower value 0.988 | S. cerevisiae deletion strains, locus YDL134C, strain PPH21, stronger effect = lower value 0.984 | S. cerevisiae deletion strains, locus YDL185W, strain tfp1, stronger effect = lower value 0.996 | S. cerevisiae deletion strains, locus YDL192W, strain arf1, stronger effect = lower value 0.986 | S. cerevisiae deletion strains, locus YDR101C, strain arx1, stronger effect = lower value 0.977 | S. cerevisiae deletion strains, locus YDR150W, strain NUM1, stronger effect = lower value 1 | S. cerevisiae deletion strains, locus YDR162C, strain NBP2, stronger effect = lower value 0.944 | S. cerevisiae deletion strains, locus YDR318W, strain mcm21, stronger effect = lower value 0.973 | S. cerevisiae deletion strains, locus YDR388W, stronger effect = lower value 0.99 | S. cerevisiae deletion strains, locus YDR502C, strain sam2, stronger effect = lower value 0.963 | S. cerevisiae deletion strains, locus YEL061C, strain CIN8, stronger effect = lower value 0.997 | S. cerevisiae deletion strains, locus YER110C, stronger effect = lower value 1.02 | S. cerevisiae deletion strains, locus YER155C, strain BEM2, stronger effect = lower value 0.993 | S. cerevisiae deletion strains, locus YER167W, strain BCK2, stronger effect = lower value 0.989 | S. cerevisiae deletion strains, locus YGL078C, strain dbp3, stronger effect = lower value 1 | S. cerevisiae deletion strains, locus YGL086W, strain mad1, stronger effect = lower value 1 | S. cerevisiae deletion strains, locus YGL248W, strain PDE1, stronger effect = lower value 0.988 | S. cerevisiae deletion strains, locus YGR078C, strain PAC10, stronger effect = lower value 0.948 | S. cerevisiae deletion strains, locus YGR135W, strain pre9, stronger effect = lower value 0.926 | S. cerevisiae deletion strains, locus YGR229C, strain SMI1, stronger effect = lower value 0.873 | S. cerevisiae deletion strains, locus YGR252W, strain gcn5, stronger effect = lower value 0.834 | S. cerevisiae deletion strains, locus YHR030C, strain SLT2, stronger effect = lower value 0.997 | S. cerevisiae deletion strains, locus YHR079C, strain IRE1 (second series), stronger effect = lower value 0.979 | S. cerevisiae deletion strains, locus YHR094C, strain hxt1, stronger effect = lower value 1.01 | S. cerevisiae deletion strains, locus YHR129C, strain ARP1, stronger effect = lower value 0.99 | S. cerevisiae deletion strains, locus YHR200W, strain rpn10, stronger effect = lower value 0.992 | S. cerevisiae deletion strains, locus YIL066C, strain RNR3, stronger effect = lower value 0.965 | S. cerevisiae deletion strains, locus YIL073C, strain SPO22, stronger effect = lower value 0.983 | S. cerevisiae deletion strains, locus YIL125W, strain kgd1, stronger effect = lower value 1.01 | S. cerevisiae deletion strains, locus YIR030C, strain dcg1, stronger effect = lower value 0.993 | S. cerevisiae deletion strains, locus YJL095W, strain BCK1, stronger effect = lower value 0.888 | S. cerevisiae deletion strains, locus YJL134W, strain LCB3, stronger effect = lower value 0.994 | S. cerevisiae deletion strains, locus YJL168C, strain set2, stronger effect = lower value 0.998 | S. cerevisiae deletion strains, locus YJL187C, strain SWE1 (second series), stronger effect = lower value 0.957 | S. cerevisiae deletion strains, locus YJR043C, strain POL32, stronger effect = lower value 0.983 | S. cerevisiae deletion strains, locus YJR075W, strain HOC1, stronger effect = lower value 0.968 | S. cerevisiae deletion strains, locus YKL009W, strain mrt4, stronger effect = lower value 0.987 | S. cerevisiae deletion strains, locus YKL068W, stronger effect = lower value 1.01 | S. cerevisiae deletion strains, locus YKL085W, strain MDH1 (second series), stronger effect = lower value 1.01 | S. cerevisiae deletion strains, locus YKL085W, strain MDH1, stronger effect = lower value 1.01 | S. cerevisiae deletion strains, locus YKL190W, strain CNB1, stronger effect = lower value 0.996 | S. cerevisiae deletion strains, locus YKR001C, strain vps1, stronger effect = lower value 0.996 | S. cerevisiae deletion strains, locus YLR039C, strain RIC1, stronger effect = lower value 1.03 | S. cerevisiae deletion strains, locus YLR058C, strain SHM2, stronger effect = lower value 0.988 | S. cerevisiae deletion strains, locus YLR102C, strain apc9, stronger effect = lower value 0.998 | S. cerevisiae deletion strains, locus YLR262C, strain YPT6, stronger effect = lower value 1.02 | S. cerevisiae deletion strains, locus YLR268W, strain sec22, stronger effect = lower value 0.95 | S. cerevisiae deletion strains, locus YLR330W, strain CHS5, stronger effect = lower value 0.999 | S. cerevisiae deletion strains, locus YLR342W, strain FKS1 (second series), stronger effect = lower value 0.951 | S. cerevisiae deletion strains, locus YLR371W, strain rom2, stronger effect = lower value 1.01 | S. cerevisiae deletion strains, locus YLR418C, strain cdc73, stronger effect = lower value 0.869 | S. cerevisiae deletion strains, locus YML016C, strain PPZ1, stronger effect = lower value 1 | S. cerevisiae deletion strains, locus YML032C, strain rad52, stronger effect = lower value 0.969 | S. cerevisiae deletion strains, locus YML124C, strain tub3, stronger effect = lower value 1 | S. cerevisiae deletion strains, locus YMR078C, strain ctf18, stronger effect = lower value 0.988 | S. cerevisiae deletion strains, locus YMR223W, strain ubp8, stronger effect = lower value 0.972 | S. cerevisiae deletion strains, locus YMR263W, strain SAP30, stronger effect = lower value 0.95 | S. cerevisiae deletion strains, locus YMR307W, strain GAS1, stronger effect = lower value 0.839 | S. cerevisiae deletion strains, locus YNL067W, strain RPL9B, stronger effect = lower value 0.962 | S. cerevisiae deletion strains, locus YNL128W, strain TEP1, stronger effect = lower value 0.981 | S. cerevisiae deletion strains, locus YNL153C, strain GIM3, stronger effect = lower value 0.955 | S. cerevisiae deletion strains, locus YNL233W, strain BNI4, stronger effect = lower value 0.923 | S. cerevisiae deletion strains, locus YNL250W, strain rad50, stronger effect = lower value 1.01 | S. cerevisiae deletion strains, locus YNL271C, strain bni1, stronger effect = lower value 1.02 | S. cerevisiae deletion strains, locus YNL298W, strain CLA4, stronger effect = lower value 1 | S. cerevisiae deletion strains, locus YNL307C, strain MCK1, stronger effect = lower value 0.93 | S. cerevisiae deletion strains, locus YNL322C, strain KRE1, stronger effect = lower value 1.01 | S. cerevisiae deletion strains, locus YNR052C, strain pop2, stronger effect = lower value 0.995 | S. cerevisiae deletion strains, locus YOL006C, strain TOP1, stronger effect = lower value 0.858 | S. cerevisiae deletion strains, locus YOL012C, strain htz1 1.8 | S. cerevisiae deletion strains, locus YOL147C, strain pex11, stronger effect = lower value 0.989 | S. cerevisiae deletion strains, locus YOR061W, strain CKA2, stronger effect = lower value 0.999 | S. cerevisiae deletion strains, locus YOR069W, strain VPS5, stronger effect = lower value 1 | S. cerevisiae deletion strains, locus YOR136W, strain idh2, stronger effect = lower value 0.996 | S. cerevisiae deletion strains, locus YOR144C, strain elg1, stronger effect = lower value 1 | S. cerevisiae deletion strains, locus YOR184W, strain ser1, stronger effect = lower value 0.967 | S. cerevisiae deletion strains, locus YOR316C, strain cot1, stronger effect = lower value 1 | S. cerevisiae deletion strains, locus YPL055C, strain LGE1, stronger effect = lower value 0.92 | S. cerevisiae deletion strains, locus YPL241C, strain CIN2, stronger effect = lower value 0.996 | S. cerevisiae deletion strains, locus YPR119W, strain clb2, stronger effect = lower value 1 | S. cerevisiae deletion strains, locus YPR141C, strain kar3, stronger effect = lower value 1.01 | S. cerevisiae deletion strains, locus YPR163C, strain tif3, stronger effect = lower value 0.971 | S. cerevisiae deletion strains, locus YPR167C, strain met16, stronger effect = lower value 1 | S. cerevisiae deletion strains, strain wtn01, stronger effect = lower value 0.963 | S. cerevisiae strains, strain wild type, stronger effect = lower value 0.992
